# Experimental data from PubChem BioAssay.
# Calls of active or inactive are those of the source. Unless noted, no rule for the calls is given here.
# Assays:
# [1] = anti-His antibody binders, primary screen, artefact control for SMM control protein annotation, biochemical, small-molecule microarray, 635 nm fluorescence (AID 1128); conditions: anti-His Alexa647 antibody binding, higher = more signal;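 also: score merges feature fluorescence with signal-to-noise for each printed compound spot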
# [2] = system: Human papillomavirus type 1a E7 protein (residues 1-88); experiment: HPV1a E7 small-molecule binders, primary screen, biochemical, small-molecule microarray, residues 1-88, 635 nm (AID 1129); conditions: small-molecule microarray binding, fluorescence 635 nm; higher = more signal
# [3] = target: Focal adhesion kinase 1 (Homo sapiens) (UniProt Q05397); experiment: small-molecule microarray binders of FAK, primary screen, biochemical, 635/667 nm fluorescence, BSA, DTT (AID 1130); conditions: PTK2 binding, 635 nm fluorescence, higher = more signal;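 also: composite of spot emission at 667 nm and signal to noise over triplicate slides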
# Focal adhesion kinase 1 (Homo sapiens), sequence (Q05397 whole entry, looked up): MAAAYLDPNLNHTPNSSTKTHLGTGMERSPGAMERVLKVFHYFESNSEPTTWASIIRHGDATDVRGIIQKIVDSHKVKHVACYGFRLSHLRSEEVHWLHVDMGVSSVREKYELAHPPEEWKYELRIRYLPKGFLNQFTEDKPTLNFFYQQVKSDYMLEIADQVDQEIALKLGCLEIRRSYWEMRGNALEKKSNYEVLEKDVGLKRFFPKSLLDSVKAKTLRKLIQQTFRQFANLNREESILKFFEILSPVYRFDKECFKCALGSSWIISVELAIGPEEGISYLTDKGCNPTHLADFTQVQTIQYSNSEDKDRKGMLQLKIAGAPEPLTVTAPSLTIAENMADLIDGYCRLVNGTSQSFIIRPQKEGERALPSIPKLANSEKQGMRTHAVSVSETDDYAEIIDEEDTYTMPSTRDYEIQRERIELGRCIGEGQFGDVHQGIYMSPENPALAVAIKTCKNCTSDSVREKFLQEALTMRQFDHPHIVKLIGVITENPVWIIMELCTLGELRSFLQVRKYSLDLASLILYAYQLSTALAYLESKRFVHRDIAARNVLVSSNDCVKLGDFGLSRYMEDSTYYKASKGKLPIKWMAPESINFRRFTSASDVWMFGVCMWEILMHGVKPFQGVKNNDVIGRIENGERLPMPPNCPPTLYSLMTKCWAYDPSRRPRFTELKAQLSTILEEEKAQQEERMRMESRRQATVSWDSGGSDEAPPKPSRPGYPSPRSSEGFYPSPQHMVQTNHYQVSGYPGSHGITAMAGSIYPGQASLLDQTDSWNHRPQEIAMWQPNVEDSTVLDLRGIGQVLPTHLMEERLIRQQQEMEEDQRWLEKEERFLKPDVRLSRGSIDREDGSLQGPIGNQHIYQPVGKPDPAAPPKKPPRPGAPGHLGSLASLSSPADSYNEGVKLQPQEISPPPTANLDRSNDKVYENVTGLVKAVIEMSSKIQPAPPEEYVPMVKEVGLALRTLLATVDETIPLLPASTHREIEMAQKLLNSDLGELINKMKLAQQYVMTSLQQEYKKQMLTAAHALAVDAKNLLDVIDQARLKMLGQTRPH
# [4] = system: Fibrinogen (Alexa647-labelled); experiment: fibrinogen binders on compound microarrays, profiling panel, artefact control for SMM control-protein annotation, biochemical, small-molecule microarray, 635/667 nm fluorescence (AID 1131); conditions: fibrinogen-A647 binding fluorescence, higher = more signal;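 also: z-score merges 667 nm fluorescence with per-spot signal-to-noise over triplicate slides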
# [5] = target: Follistatin (Homo sapiens) (UniProt P19883); experiment: follistatin binders on small-molecule microarrays, primary screen, biochemical, small-molecule microarray, 635/667 nm fluorescence (AID 1132); conditions: FST binding, 635 nm fluorescence, higher = more signal
# Follistatin (Homo sapiens), sequence (P19883 whole entry, looked up): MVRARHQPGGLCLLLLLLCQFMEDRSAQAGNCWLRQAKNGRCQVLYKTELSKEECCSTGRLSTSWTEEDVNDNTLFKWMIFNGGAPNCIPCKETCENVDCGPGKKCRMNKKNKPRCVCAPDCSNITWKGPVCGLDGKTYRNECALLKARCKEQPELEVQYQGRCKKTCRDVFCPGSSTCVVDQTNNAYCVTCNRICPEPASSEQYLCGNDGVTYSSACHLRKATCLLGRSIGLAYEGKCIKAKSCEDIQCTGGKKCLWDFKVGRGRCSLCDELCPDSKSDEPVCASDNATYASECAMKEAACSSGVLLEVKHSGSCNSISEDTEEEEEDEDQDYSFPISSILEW
# [6] = target: Fibroblast growth factor 2 (Homo sapiens) (UniProt P09038); experiment: FGF2 binders on small-molecule microarrays, primary screen, biochemical, small-molecule microarray, 635/667 nm fluorescence (AID 1133); conditions: small-molecule microarray binding, FGF2, fluorescence 635/667; higher = more signal
# Fibroblast growth factor 2 (Homo sapiens), sequence (P09038 whole entry, looked up): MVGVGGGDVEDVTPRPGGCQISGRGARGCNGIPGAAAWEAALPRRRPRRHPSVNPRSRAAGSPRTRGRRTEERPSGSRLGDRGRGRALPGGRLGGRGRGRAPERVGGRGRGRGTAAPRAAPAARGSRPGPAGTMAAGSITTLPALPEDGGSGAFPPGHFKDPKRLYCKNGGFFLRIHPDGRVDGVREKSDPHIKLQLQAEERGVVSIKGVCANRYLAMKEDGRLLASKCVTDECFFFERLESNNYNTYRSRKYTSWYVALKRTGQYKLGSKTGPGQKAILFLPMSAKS
# [7] = mitochondrial membrane potential change in A549 cells, profiling panel, cell-based, JC-1 fluorescence, basal, 24 h, 100 nL (AID 1138); conditions: higher = more signal;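 also: A549 lung adenocarcinoma cells under basal conditions with no added stimulus; test concentration not given here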
# Lefty1 = Lefty1 binders on small-molecule microarrays, primary screen, biochemical, small-molecule microarray, 635/667 nm fluorescence (AID 1139); conditions: small-molecule microarray binding, fluorescence 635/667; higher = more signal
# [8] = system: wheat germ agglutinin (Triticum aestivum), Alexa647-labelled; experiment: wheat germ agglutinin binders on compound microarrays, profiling panel, artefact control for SMM control-protein annotation, biochemical, small-molecule microarray, 635/667 nm fluorescence (AID 1140); conditions: WGA-A647 binding, 635 nm fluorescence, higher = more signal;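 also: score merges 667 nm feature emission with signal to noise over triplicate slides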
# [9] = target: Luciferin 4-monooxygenase (Photinus pyralis) (UniProt P08659); experiment: firefly luciferase enzyme inhibitors, primary screen, biochemical, luminescence, purified enzyme, 2006 set (AID 1141); conditions: SteadyGlo luminescence, 30 min, higher = more signal, called active from +8 up or from −8 down;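 also: cell-free assay with purified firefly luciferase at 100 ng per well in PBS; test concentration not given here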
# Luciferin 4-monooxygenase (Photinus pyralis), sequence (P08659 whole entry, looked up): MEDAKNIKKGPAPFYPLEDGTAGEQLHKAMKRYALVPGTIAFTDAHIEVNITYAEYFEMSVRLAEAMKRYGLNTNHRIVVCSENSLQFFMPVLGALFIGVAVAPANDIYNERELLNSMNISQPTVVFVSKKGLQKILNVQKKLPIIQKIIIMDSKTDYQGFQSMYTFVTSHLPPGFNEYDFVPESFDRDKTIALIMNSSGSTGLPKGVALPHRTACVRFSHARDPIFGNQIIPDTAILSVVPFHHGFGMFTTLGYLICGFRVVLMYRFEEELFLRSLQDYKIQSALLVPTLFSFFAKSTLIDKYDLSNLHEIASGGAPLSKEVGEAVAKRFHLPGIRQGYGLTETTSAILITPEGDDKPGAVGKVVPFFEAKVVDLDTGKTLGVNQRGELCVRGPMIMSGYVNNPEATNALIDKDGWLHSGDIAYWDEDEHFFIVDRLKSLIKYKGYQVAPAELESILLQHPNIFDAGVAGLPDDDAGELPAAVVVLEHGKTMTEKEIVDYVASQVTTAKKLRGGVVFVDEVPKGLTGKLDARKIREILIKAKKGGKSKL
# [10] = system: Wnt5a (protein binding on small-molecule microarray); experiment: Wnt5a binders on small-molecule microarray, primary screen, biophysical, 635/667 nm fluorescence (AID 1142); conditions: 635 nm fluorescence, higher = more signal;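 also: fluorescence read at 667 nm with signal to noise per printed feature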
# [11] = cell viability in Huh7 cells, primary screen, cytotoxicity control for HCV replication inhibitor project, CellTiter-Glo luminescence, basal, 48 h (AID 1143); conditions: Huh7 HCV replicon, higher = more signal, called active from +8 up or from −8 down;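 also: Huh7 hepatoma cells carrying a hepatitis C replication reporter with no stimulus; test concentration not given here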
# [12] = P. aeruginosa biofilm formation inhibitors, primary screen, PAO1 strain, BacTiter-Glo luminescence, LB-PBS (AID 1144); conditions: 12 h, higher = more signal
# [13] = CREB reporter modulators without forskolin, primary screen, cell-based, PC12, CRE-LacZ reporter, unstimulated (AID 1145); conditions: no forskolin, luminescence, 4.5 h, higher = more signal, called active from +8 up or from −8 down
# [14] = CREB reporter modulators under forskolin, primary screen, cell-based, PC12, CRE-LacZ reporter, forskolin-stimulated (AID 1146); conditions: luminescence, 4.5 h, higher = more signal, called active from +8 up or from −8 down;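 also: PC12 cells with 6xCRE LacZ reporter stimulated by forskolin 10 µM; beta-galactosidase reporter signal reflecting CREB driven transcription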
# [15] = target: Streptavidin (Streptomyces avidinii) (UniProt P22629); experiment: streptavidin binders on small-molecule microarray, primary screen, artefact control for SMM compound annotation, biophysical, 635/667 nm fluorescence (AID 1147); conditions: streptavidin binding, higher = more signal;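 also: signal reflects streptavidin binding to arrayed compounds as a control protein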
# Streptavidin (Streptomyces avidinii), sequence (P22629 whole entry, looked up): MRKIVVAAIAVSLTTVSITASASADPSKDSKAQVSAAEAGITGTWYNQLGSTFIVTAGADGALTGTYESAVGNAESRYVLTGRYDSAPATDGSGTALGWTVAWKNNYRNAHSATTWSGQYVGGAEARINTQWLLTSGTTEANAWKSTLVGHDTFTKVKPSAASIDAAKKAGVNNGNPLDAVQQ
# [16] = small-molecule binders of probe aInhba, primary screen, biochemical, small-molecule microarray, 635/667 nm fluorescence (AID 1148); conditions: higher = more signal;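 also: score merges 667nm spot fluorescence with signal-to-noise for antibody binding to printed compounds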
# Torsin-1A (Homo sapiens) [17] = target: Torsin-1A (Homo sapiens) (UniProt O14656); experiment: torsin A binders from cell lysate, primary screen, small-molecule microarray, wild-type, 635/667 nm (AID 1149); conditions: COS7 hTOR1A-WT lysate, 635 nm fluorescence, higher = more signal
# Torsin-1A (Homo sapiens), sequence (O14656 whole entry, looked up): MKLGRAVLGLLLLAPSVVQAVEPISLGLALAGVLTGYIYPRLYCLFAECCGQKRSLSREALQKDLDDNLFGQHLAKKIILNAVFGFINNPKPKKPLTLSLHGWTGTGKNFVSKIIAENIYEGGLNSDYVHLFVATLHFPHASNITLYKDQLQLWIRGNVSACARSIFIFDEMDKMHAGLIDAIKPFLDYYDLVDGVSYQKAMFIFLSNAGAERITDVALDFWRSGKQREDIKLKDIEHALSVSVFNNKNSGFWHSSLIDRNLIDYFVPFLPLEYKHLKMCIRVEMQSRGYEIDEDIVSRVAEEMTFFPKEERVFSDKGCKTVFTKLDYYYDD
# Torsin-1A (Homo sapiens) [18] = target: Torsin-1A (Homo sapiens) (UniProt O14656); experiment: small-molecule binders of mutant TOR1A in lysate, primary screen, cell lysate, small-molecule microarray, COS7 lysate, 635/667 nm fluorescence (AID 1150); conditions: COS7 hTOR1A mutant lysate, 635 nm fluorescence, higher = more signal;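 also: score pools 667 nm emission and signal to noise measuring lysate protein binding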
# [19] = system: Sonic hedgehog protein (Shh); experiment: small-molecule binders of Shh protein, primary screen, biochemical, small-molecule microarray, 635/667 nm fluorescence (AID 1151); conditions: small-molecule microarray binding, 635 nm fluorescence; higher = more signal;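 also: Shh protein binding to compounds spotted on small-molecule microarray slides; score combines spot fluorescence intensity with signal-to-noise across triplicate slides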
Compound,composite z-score [1],composite z-score [2],composite z-score [3],composite z-score [4],composite z-score [5],composite z-score [6],z-score [7],composite z-score (Lefty1),composite z-score [8],z-score [9],composite z-score [10],z-score [11],z-score [12],z-score [13],z-score [14],composite z-score [15],composite z-score [16],composite z-score (Torsin-1A (Homo sapiens) [17]),composite z-score (Torsin-1A (Homo sapiens) [18]),composite z-score [19]
C=CC[C@@]1(C(=O)NCCCOC)N=C(c2ccc(OCCCO)cc2)O[C@@H]1c1ccccc1CN=[N+]=[N-],2.86,1.21,0.117,1.01,1.15,0.312,1.7,0.309,0.719,0.645 (inactive),0.645,-3.72 (inactive),-0.584 (inactive),-0.45 (inactive),-0.48 (inactive),0.706,0.0921,0.112,0.734,0.0532
O=C1OCCC/C=C\[C@H]2OC34C=CCN(Cc5ccccc5)C(=O)[C@H]3N(CCO)C(=O)[C@@H]4C12 (stereo not given in full),-0.941,0.444,-0.287,-0.956,-0.296,-0.259,1.64,0.398,-0.889,-1.56 (inactive),0.0691,0.347 (inactive),-1.38 (inactive),-0.0899 (inactive),-0.0501 (inactive),-1.06,0.225,1.3,0.232,1.87
C=C(C(=O)CC[C@H](OC(=O)c1ccccc1-c1ccccc1C(=O)O)c1ccc(OCCO)cc1)C(C)C,0.547,1.16,0.124,0.981,0.901,0.726,-0.45,0.64,0.189,-1.35 (inactive),0.686,-0.723 (inactive),-1.22 (inactive),0.611 (inactive),1.09 (inactive),-0.0151,0.0497,1.87,1.5,0.7
O=C1O[C@@H](c2ccccc2)[C@@H](c2ccccc2)N2[C@@H](c3ccccc3OCCO)[C@]3(C(=O)Nc4ccc(C#CC5(O)CCCCCC5)cc43)[C@@H](C(=O)N3CCCCCCC3)[C@H]12,2.72,1.27,4.12,0.89,1.58,0.718,-1.1,1.99,1.67,-0.37 (inactive),2.35,-5.6 (inactive),-0.349 (inactive),-0.168 (inactive),0.306 (inactive),2.41,2.16,3.29,3.08,2.06
CCCCC(=C=CC[C@@H](O)c1ccccc1OCCO)C[C@@H](O)c1ccccn1,-0.242,0.451,0.36,0.296,0.638,0.356,0.969,0.699,-0.306,-0.96 (inactive),-0.11,-0.675 (inactive),-0.138 (inactive),2.72 (inactive),-0.446 (inactive),-0.231,-0.024,-0.245,0.495,0.897
CC(=O)NCCCC[C@@H]1NC(=O)[C@H]2C[C@@H](C(=O)NCCCCCN)[C@@H](c3ccc(O)cc3)N2C1=O,2.49,1.21,0.948,0.653,1.12,1.13,-0.109,0.944,0.773,0.148 (inactive),0.0662,0.0104 (inactive),0.447 (inactive),-0.0038 (inactive),0.126 (inactive),0.947,-0.0658,0.274,0.568,1.01
COc1ccc(CCNC(=O)[C@@H]2c3ccccc3C(=O)N(C(C)C)[C@H]2c2ccc(CO)cc2)cc1,-1.32,-0.878,-0.736,-1.3,-1.27,-0.934,2.71,-2.21,-1.74,-0.897 (inactive),-0.234,0.172 (inactive),0.948 (inactive),0.351 (inactive),-0.859 (inactive),-0.896,-0.253,0.123,0.0739,-0.937
OCCCc1cc[n+](Cc2cc3c(cc2Br)OCO3)cc1,-0.874,-1.86,-0.719,-1.64,-0.528,-0.333,-0.0611,-0.903,-0.77,-0.903 (inactive),-0.265,-0.633 (inactive),0.0177 (inactive),-0.374 (inactive),-0.121 (inactive),-0.838,-0.209,-1.27,-0.561,-0.508
[N-]=[N+]=Nc1ccccc1C[C@@]1(C(=O)NCC(O)CO)N=C(c2ccc(OCCCO)cc2)O[C@@H]1c1ccccc1N=[N+]=[N-] (stereo not given in full),1.85,1.18,1.03,0.79,0.14,-0.491,-2.28,-0.19,1.13,-4.27 (inactive),1.28,-4.99 (inactive),-0.0717 (inactive),0.825 (inactive),-1.42 (inactive),1.23,-0.0504,1.53,0.0816,-0.59
[N-]=[N+]=Nc1ccccc1C[C@]1(C(N)=O)COC(c2ccc(OCCCO)cc2)=N1,0.809,-0.835,0.214,-0.445,0.91,-0.261,-0.566,-0.954,0.99,-8.73 (active),0.131,-3.62 (inactive),-1.16 (inactive),1.33 (inactive),-1.31 (inactive),0.559,0.285,0.517,1.21,-0.567
